Test results from ChEMBL document CHEMBL1857833, “Screening and optimization of specific chemical series against human African Trypanosomiasis (HAT)”.
Where “and” joins values, the source holds several entries; their conditions need not be identical. Equal entries are not always repeated. Hit rate of the full screen: of about 4,400 compounds, about 390 (8.9%) showed an effect of 50% or more. The entries come from a sample that favours strong results as a whole.

The compounds below were run on Trypanosoma brucei (assay: DNDI: Inhibition of Human African Trypanosomiasis, SBRI 427, in vitro at 2 ug.mL-1).
Assay type: functional
With `COc1cc(-c2nc(CNC(C)c3cccc4ccccc34)co2)cc(OC)c1OC` (configuration not stated) the “% inhibition” value was -4%.
In the case of `O/N=C(\NC1CCCC1)c1ccnc(Oc2ccc(F)c(F)c2)c1`, the “% inhibition” value is reported as 101%.
In the case of `O/N=C(/c1cccnc1Oc1ccc(F)cc1)N1CCCCCC1`, the “% inhibition” value is reported as 1%.
For `CCCCN(C)Cc1coc(-c2cccs2)n1`, the “% inhibition” value was 15%.
In the case of `CN(Cc1coc(-c2ccc(C(F)(F)F)cc2)n1)Cc1ccco1`, the “% inhibition” value is reported as 18%.
For `COc1ccc(Oc2cc(/C(=N/O)NCC3CCCO3)ccn2)cc1` (configuration not stated), the “% inhibition” value was 34%.
With `CSCCN/C(=N\O)c1cccnc1OCC(C)C` the “% inhibition” value was -5%.
For `O/N=C(\NC1CCCC1)c1cccnc1Oc1c(F)cccc1F`, the “% inhibition” value was 100%.
With `O/N=C(\NCc1c(F)cccc1F)c1ccnc(Oc2cccc3c2CCCC3)c1` the “% inhibition” value was 37%.
For `COc1cc(C)ccc1Oc1ncccc1/C(=N/O)NCc1ccccn1`, the “% inhibition” value was -7%.
With `CCOc1ccc(-c2nc(Cn3nc(N)cc3C)co2)cc1` the “% inhibition” value was 99%.
With `CN(/C(=N\O)c1ccc(Oc2c(F)c(F)cc(F)c2F)nc1)C1CCCCC1` the “% inhibition” value was 21%.
`O/N=C(\NCc1c(F)cccc1F)c1cccnc1OC1CCC1` was tested, and the “% inhibition” value was 10%.
`COC(=O)C1CCN(/C(=N\O)c2ccc(Oc3ccc(C)cc3C)nc2)CC1` was tested, and the “% inhibition” value was 11%.
In the case of `C=CCc1ccc(Oc2nc(C)ccc2/C(=N/O)NCc2ccc(OC)cc2)c(OC)c1`, the “% inhibition” value is reported as 22%.
With `O/N=C(\NCCN1CCOCC1)c1cccnc1Oc1ccc2c(c1)CCCC2` the “% inhibition” value was 8%.
For `COCC(C)N/C(=N\O)c1ccc(Oc2cc(C)cc(C(C)C)c2)nc1` (configuration not stated), the “% inhibition” value was 18%.
`COc1ccc(NCc2coc(-c3cccc(F)c3)n2)cc1` was tested, and the “% inhibition” value was 14%.
For `CCN(CC)Cc1coc(-c2ccc(C)cc2)n1`, the “% inhibition” value was 1%.
For `Cc1ccc(/C(=N/O)N2CCN(c3ccccc3)CC2)c(Oc2ccc(F)cc2)n1`, the “% inhibition” value was 20%.
In the case of `Clc1ccccc1-c1nc(CN(CCc2ccccc2)Cc2ccccc2)co1`, the “% inhibition” value is reported as 17%.
In the case of `CC(NCc1coc(-c2cccc3ccccc23)n1)C1CCCCC1` (configuration not stated), the “% inhibition” value is reported as 87% and 90%.
For `CCC(NCc1coc(-c2ccc(Br)cc2)n1)c1ccccc1` (configuration not stated), the “% inhibition” value was -22% and -13%.
For `COCC(C)NCc1coc(-c2cccc(C)c2)n1` (configuration not stated), the “% inhibition” value was 19%.
For `Clc1ccc(-c2nc(Cn3ccnc3)co2)c(Cl)c1`, the “% inhibition” value was 5%.
For `Cc1ccc(/C(=N/O)N2CCCC2)c(OCc2ccccc2C)n1`, the “% inhibition” value was 10%.
`O/N=C(\NC1CCCCC1)c1ccc(Oc2c(F)c(F)cc(F)c2F)nc1` was tested, and the “% inhibition” value was 100%.
In the case of `COCCN/C(=N\O)c1ccc(C)nc1Oc1ccc(SC)c(C)c1`, the “% inhibition” value is reported as 98%.
For `CCOc1ccccc1-c1nc(CNC2CCCCCCCCCCC2)co1`, the “% inhibition” value was 99%.
For `Cc1nccn1/C(=N\O)c1cccnc1Oc1ccccc1`, the “% inhibition” value was 10%.
In the case of `O/N=C(\NC1CCCC1)c1ccc(Oc2ccc(Cl)cc2)nc1`, the “% inhibition” value is reported as 98%.
`CCCCN(CCC#N)Cc1coc(-c2ccccc2C)n1` was tested, and the “% inhibition” value was -4%.
In the case of `CCOc1ccc(-c2nc(CNC(C)C3CCCCC3)co2)cc1` (configuration not stated), the “% inhibition” value is reported as 87%.
In the case of `CCCN(CCC)Cc1coc(-c2ccccc2Cl)n1`, the “% inhibition” value is reported as 16%.
For `COc1ccccc1CCNCc1coc(-c2cccc3ccccc23)n1`, the “% inhibition” value was 43%.
For `COC(=O)C1CCN(/C(=N\O)c2cccnc2Oc2ccccc2OC)CC1`, the “% inhibition” value was 15%.
`Cc1ccc(/C(=N/O)NC2CCCC2)c(OCC2CCCCC2)n1` was tested, and the “% inhibition” value was 12%.
With `O/N=C(\NCC1CCCCC1)c1ccnc(Oc2ccc(Cl)cc2)c1` the “% inhibition” value was 98%.
With `CCC(NCc1coc(-c2ccc(C)cc2)n1)c1ccccc1` (configuration not stated) the “% inhibition” value was -6% and 4%.
`Cc1ccc(-c2nc(CN3CC[C@H]4CCCC[C@@H]4C3)co2)cc1` was tested, and the “% inhibition” value was 25%.
For `COc1cccc(-c2nc(CN3CCCCC3)co2)c1`, the “% inhibition” value was 12%.
With `Cc1ccc(/C(N)=N/O)c(Oc2c(F)c(F)cc(F)c2F)n1` the “% inhibition” value was 4%.
For `O/N=C(/c1cccnc1OCc1ccccc1F)N1CCN(c2ccc(F)cc2)CC1`, the “% inhibition” value was -19%.
For `C[C@H]1C(NCc2coc(-c3ccccc3Br)n2)C[C@@H]2C[C@H]1C2(C)C` (some centres not stated), the “% inhibition” value was 98%.
In the case of `CCc1ccc(Oc2ccc(/C(=N/O)N3CCOCC3)cn2)cc1`, the “% inhibition” value is reported as 3%.
With `N#CCCN(Cc1ccccc1)Cc1coc(-c2ccc(F)cc2)n1` the “% inhibition” value was -7%.
With `CCN1CCN(Cc2coc(-c3ccc(C(F)(F)F)cc3)n2)CC1` the “% inhibition” value was 10%.
In the case of `Brc1ccc(-c2nc(CN3CCCC3)co2)cc1`, the “% inhibition” value is reported as 1%.
In the case of `CCC(C)(C)N/C(=N\O)c1ccc(C)nc1Oc1ccc(Cl)cc1`, the “% inhibition” value is reported as -12%.
With `CCc1ccc(Oc2ccc(/C(=N/O)NCc3c(F)cccc3F)cn2)cc1` the “% inhibition” value was 22%.
`Cc1ccc(/C(=N/O)NC2CCCC2)c(Oc2ccc(F)cc2)n1` was tested, and the “% inhibition” value was 23%.
`Cc1cc(Oc2ccc(/C(=N/O)N3CCSCC3)cn2)cc(C(C)C)c1` was tested, and the “% inhibition” value was 4%.
With `Cc1ccc(/C(=N/O)NC2CCCC2)c(Oc2ccc3oc4ccccc4c3c2)n1` the “% inhibition” value was 99%.
With `Brc1ccccc1-c1nc(CNCCCn2ccnc2)co1` the “% inhibition” value was 2%.
For `CC1CC(C)CN(/C(=N\O)c2ccnc(Oc3cccc(C(C)C)c3)c2)C1` (configuration not stated), the “% inhibition” value was 58%.
In the case of `CCC(CC)N/C(=N\O)c1ccc(C)nc1Oc1ccc(C)cc1`, the “% inhibition” value is reported as 70%.
With `CCOc1ccccc1N(Cc1ccccc1)Cc1coc(-c2cccc(F)c2)n1` the “% inhibition” value was 1%.
With `COc1ccc(-c2nc(CNC3CCN(Cc4ccccc4)C3)co2)cc1` (configuration not stated) the “% inhibition” value was 12%.
`Brc1ccccc1-c1nc(CNC[C@@H]2CCCO2)co1` was tested, and the “% inhibition” value was -9%.
In the case of `O/N=C(\NCc1cccs1)c1cccnc1Oc1cccc(C(F)(F)F)c1`, the “% inhibition” value is reported as -12%.
For `COc1ccc(CNCc2coc(-c3ccccc3Br)n2)c(OC)c1`, the “% inhibition” value was -13%.
`COc1cc(C)ccc1Oc1nc(C)ccc1/C(=N/O)NCc1ccccn1` was tested, and the “% inhibition” value was -7%.
`CSc1ccc(Oc2ccc(/C(=N/O)NCc3ccccc3C)cn2)cc1` was tested, and the “% inhibition” value was -7%.
In the case of `CC1CC(C)CN(/C(=N\O)c2ccc(Oc3ccc(Cl)cc3)nc2)C1` (configuration not stated), the “% inhibition” value is reported as 0%.
For `O/N=C(\NCC1CCCCC1)c1ccc(Oc2cccc3ccccc23)nc1`, the “% inhibition” value was 24%.
`Cc1ccc(/C(=N/O)NCC(C)(C)C)c(OCc2cccc(F)c2)n1` was tested, and the “% inhibition” value was 96%.
In the case of `COc1ccc(N2CCN(Cc3coc(-c4ccc(F)cc4)n3)CC2)cc1`, the “% inhibition” value is reported as -1%.
In the case of `Cc1ccccc1NCc1coc(-c2ccco2)n1`, the “% inhibition” value is reported as -2%.
With `CCOc1ccccc1CN/C(=N\O)c1cccnc1Oc1ccc(OC)cc1` the “% inhibition” value was 98%.
`Cc1ccc(-c2nc(CNC(C)C(C)C)co2)cc1` (configuration not stated) was tested, and the “% inhibition” value was 41% and 29%.
In the case of `COc1cc(C)ccc1Oc1nc(C)ccc1/C(=N/O)Nc1ccc(C(C)C)cc1`, the “% inhibition” value is reported as 8%.
For `COc1ccc(CN/C(=N\O)c2cccnc2Oc2ccccc2OC)cc1`, the “% inhibition” value was 13%.
For `Cc1cc(C)cc(CN/C(=N\O)c2ccc(C)nc2OCc2ccccn2)c1`, the “% inhibition” value was 80%.
In the case of `N/C(=N\O)c1ccnc(Oc2cccc3c2CCCC3)c1`, the “% inhibition” value is reported as 7%.
`Cc1ccccc1CN/C(=N\O)c1ccnc(Oc2cccc3cccnc23)c1` was tested, and the “% inhibition” value was 43%.
In the case of `N/C(=N\O)c1cccnc1OCC1CCCCC1`, the “% inhibition” value is reported as 13%.
With `CCN(CCC#N)Cc1coc(-c2cc(OC)c(OC)c(OC)c2)n1` the “% inhibition” value was -11%.
`Cc1ccc(Oc2nc(C)ccc2/C(=N/O)NCc2cccs2)cc1` was tested, and the “% inhibition” value was 16%.
`CCOc1ccccc1-c1nc(CNc2ccccc2)co1` was tested, and the “% inhibition” value was 6%.
`CN(CCc1ccccn1)Cc1coc(-c2ccccc2Cl)n1` was tested, and the “% inhibition” value was 10%.
In the case of `Cc1ccccc1-c1nc(CN(C)C2CCN(C)CC2)co1`, the “% inhibition” value is reported as 28%.
`CC(C)COc1ncccc1/C(=N/O)Nc1ccc(C(C)C)cc1` was tested, and the “% inhibition” value was 2%.
`Cc1ccc(/C(=N/O)N2C(C)CCCC2C)c(Oc2cccc(F)c2)n1` (configuration not stated) was tested, and the “% inhibition” value was 15%.
In the case of `Cc1ccc(Oc2ccc(/C(=N/O)NCc3c(F)cccc3F)cn2)c(C)c1`, the “% inhibition” value is reported as 16%.
For `Cc1ccc(/C(=N/O)NC2CCC2)c(Oc2ccc(Cl)cc2)n1`, the “% inhibition” value was -9%.
In the case of `N/C(=N\O)c1cccnc1OCc1cccc(F)c1`, the “% inhibition” value is reported as -4%.
`C[C@H]1C(NCc2coc(-c3cccc(F)c3)n2)C[C@@H]2C[C@H]1C2(C)C` (some centres not stated) was tested, and the “% inhibition” value was 99%.
`CCOc1ccccc1CN/C(=N\O)c1cccnc1Oc1cc(C)cc(C(C)C)c1` was tested, and the “% inhibition” value was -4%.
In the case of `Cc1cc(C)cc(Oc2ccc(/C(=N/O)NCC3CCCCC3)cn2)c1`, the “% inhibition” value is reported as 21%.
In the case of `COc1ccc(-c2nc(CN3CCCCC3)co2)cc1`, the “% inhibition” value is reported as 4%.
In the case of `CC(C)(C)CNCc1coc(-c2ccc(C(C)(C)C)cc2)n1`, the “% inhibition” value is reported as 99%.
With `CC1CCC(N/C(=N\O)c2ccc(Oc3cccc4ccccc34)nc2)CC1` (configuration not stated) the “% inhibition” value was 19%.
`O/N=C(/c1ccnc(Oc2ccc(F)c(F)c2)c1)N1CCCCCC1` was tested, and the “% inhibition” value was 12%.
With `C=CCN(Cc1coc(-c2cccc(OC)c2)n1)c1ccccc1` the “% inhibition” value was 35%.
For `Cc1ccc(/C(=N/O)NCCN2CCCC2)c(Oc2cccc(F)c2)n1`, the “% inhibition” value was -3%.
In the case of `Cc1cccc(Oc2ccc(/C(=N/O)NCc3cccnc3)cn2)c1`, the “% inhibition” value is reported as 12%.
For `COc1cc(-c2nc(CN3CC[C@H]4CCCC[C@@H]4C3)co2)cc(OC)c1OC`, the “% inhibition” value was -12%.
With `CCN(CC)CCN(CC)Cc1coc(-c2cccs2)n1` the “% inhibition” value was 1%.
`Cc1ccc(/C(=N/O)n2ccnc2)c(OCc2ccccn2)n1` was tested, and the “% inhibition” value was 16%.
For `COc1cc(-c2nc(CNC[C@@H]3CC[C@H]4C[C@@H]3C4(C)C)co2)cc(OC)c1OC`, the “% inhibition” value was 11%.
For `COc1ccc(NCc2coc(-c3cccc(OC)c3)n2)cc1`, the “% inhibition” value was 8%.
`CSc1ccc(Oc2cc(/C(=N/O)NCc3ccncc3)ccn2)cc1` was tested, and the “% inhibition” value was 9%.
`COc1cc(C)ccc1Oc1nc(C)ccc1/C(=N/O)N1C(C)C=CC1C` (configuration not stated) was tested, and the “% inhibition” value was -2%.
In the case of `O/N=C(/c1ccc(Oc2cccc3cccnc23)nc1)N1CCC2CCCCC2C1` (configuration not stated), the “% inhibition” value is reported as 58%.
`Cc1ccc(/C(=N/O)N2CCN(c3ccc(F)cc3)CC2)c(OCc2ccccc2F)n1` was tested, and the “% inhibition” value was 7%.
In the case of `N#CCCN(Cc1coc(-c2ccc(C(F)(F)F)cc2)n1)CC1CCCO1` (configuration not stated), the “% inhibition” value is reported as -3%.
In the case of `COc1ccc(Oc2cc(/C(=N/O)NCc3cc(F)cc(F)c3)ccn2)cc1`, the “% inhibition” value is reported as 5%.
